In all, about 33,000 sequences were measured (“e-score”: median about -0.05, highest 2% from about 0.38 on). Shown is part of a subset that was picked to be rich in the highest values.
Target: T1, SIX1-Q177R homeodomain (human, UniProt Q15475 108-198, Q177R)
T1 sequence: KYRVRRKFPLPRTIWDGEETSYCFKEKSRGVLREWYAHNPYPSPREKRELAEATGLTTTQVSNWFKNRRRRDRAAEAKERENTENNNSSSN
Assay: universal protein binding microarray; Universal all-10-mer PBM (8x60K, AMADID 030236), 300 nM GST-tagged protein, Alexa Fluor 488 anti-GST; buffer, salt, pH and temperature not stated (as in Berger); high values mean tight binding
Conditions: protein: ivt; tags: N-terminal GST; dsDNA, one strand shown
Summary of the method: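 Binding was expressed as 8-mer E-scores calculated with the Universal PBM Analysis Suite. The GST-tagged homeodomains, made by in vitro transcription/translation, were applied in duplicate at 300 nM final concentration to universal 'all 10-mer' protein binding microarrays (8×60K format).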

Sequence | binding signal
AGAACCCC | 0.182 ± 0.0559 E-score
GACACACC | 0.422 ± 0.0192 E-score
AGCGTGTG | 0.281 ± 0.00182 E-score
AGGTGTTG | 0.448 ± 0.00602 E-score
CACTTGTC | 0.161 ± 0.0236 E-score
GGGGGTAC | 0.331 ± 0.0182 E-score
AGGAACAC | 0.394 ± 0.0134 E-score
GTATCTCA | 0.158 ± 0.00253 E-score
GAAGACAC | 0.38 ± 0.00523 E-score
TACCTACA | 0.3116 ± 0.00228 E-score
CAAAATAC | 0.162 ± 0.0251 E-score
CACGGGGA | 0.199 ± 0.0103 E-score
CCTAACAC | 0.404 ± 0.00657 E-score
GACCCCCA | 0.233 ± 0.0487 E-score
CGCAATAC | 0.276 ± 0.0226 E-score
CATTGGGG | 0.162 ± 0.00379 E-score
GGCACCCC | 0.158 ± 0.0472 E-score
CACAGGAG | 0.168 ± 0.00689 E-score
CGGTGCTA | 0.2 ± 0.00414 E-score
ACCCTACG | 0.164 ± 0.0266 E-score
CAACCGTG | 0.187 ± 0.0215 E-score
CGCCGTGC | 0.188 ± 0.0146 E-score
CGGTGTGA | 0.434 ± 0.0168 E-score
TGTCGACA | 0.25 ± 0.0489 E-score
CACCGTTA | 0.24 ± 0.0265 E-score
TGCACCAA | 0.211 ± 0.0149 E-score

Sequence | binding signal
ACACGGTG | 0.438 ± 0.00996 E-score
CCCCTGAG | 0.16 ± 0.00444 E-score
CCAACTAG | 0.223 ± 0.00917 E-score
GGAGGGTA | 0.224 ± 0.0107 E-score
ATCGACCC | 0.163 ± 0.0642 E-score
CAGGTATC | 0.328 ± 0.00751 E-score
ATAGCGTG | 0.159 ± 0.0173 E-score
AAACACGT | 0.307 ± 0.0183 E-score
CGGTGTAC | 0.4872 ± 0.00266 E-score
ACACACGC | 0.267 ± 0.0306 E-score
GGGTGTAA | 0.478 ± 0.01 E-score
CACTGTGC | 0.204 ± 0.00431 E-score
GTCACCGA | 0.175 ± 0.0101 E-score
CACCGGTC | 0.21 ± 0.00979 E-score
AGGAGTAT | 0.168 ± 0.0487 E-score
GTGTCCTA | 0.4 ± 0.0124 E-score
AATTGGTG | 0.221 ± 0.00776 E-score
AGGAGGTG | 0.2857 ± 0.000318 E-score
AACACTGT | 0.3445 ± 0.00205 E-score
ACGCGGCG | 0.229 ± 0.0107 E-score
GGATCCAA | 0.201 ± 0.0192 E-score
GTACTCCA | 0.178 ± 0.0308 E-score
AGTGTCGC | 0.4145 ± 0.00339 E-score
CACCCATA | 0.301 ± 0.0276 E-score
ACTGGTAC | 0.192 ± 0.00471 E-score
TGTTAACA | 0.389 ± 0.043 E-score

Sequence | binding signal
CGTGTTAC | 0.408 ± 0.00576 E-score
CACTGGTA | 0.3128 ± 0.00191 E-score
ACACCAAA | 0.4659 ± 0.00317 E-score
ACACTGTA | 0.3506 ± 0.0019 E-score
CGGAGTAA | 0.266 ± 0.0379 E-score
CACCACGA | 0.28 ± 0.0196 E-score
CCCTAGCA | 0.17 ± 0.00574 E-score
CCTACACG | 0.398 ± 0.0115 E-score
ACAGTGTC | 0.387 ± 0.00426 E-score
GGGGTGTA | 0.4856 ± 0.000757 E-score
CGCGTACA | 0.2538 ± 0.00208 E-score
GTATTCTA | 0.1741 ± 0.00132 E-score
ATGTCGGG | 0.199 ± 0.029 E-score
CTTGTACA | 0.154 ± 0.0493 E-score
CACCGATG | 0.32 ± 0.0273 E-score
CGTGTATC | 0.39 ± 0.00909 E-score
CAGAACAC | 0.3812 ± 0.000905 E-score
CCAGAACA | 0.261 ± 0.00433 E-score
CCACACAC | 0.271 ± 0.0195 E-score
ACTGATAC | 0.295 ± 0.00533 E-score
AGTGTTTG | 0.336 ± 0.0138 E-score
ACGCCCCT | 0.205 ± 0.0263 E-score
GCGTGATA | 0.173 ± 0.0569 E-score
TAACACAA | 0.216 ± 0.0241 E-score
AGGATACC | 0.337 ± 0.0124 E-score
GTGTATTA | 0.401 ± 0.0189 E-score

Sequence | binding signal
CATTACTC | 0.173 ± 0.0527 E-score
CCCTACTC | 0.19 ± 0.0302 E-score
GAGGATAC | 0.235 ± 0.0473 E-score
ATCAACAC | 0.3939 ± 0.00328 E-score
GCGTGTAA | 0.441 ± 0.0209 E-score
AACACACA | 0.262 ± 0.0517 E-score
CACACATG | 0.165 ± 0.0245 E-score
GCATAAAC | 0.184 ± 0.0176 E-score
GACACTAC | 0.434 ± 0.00877 E-score
CACTTACG | 0.206 ± 0.0274 E-score
GATCCCGC | 0.185 ± 0.0357 E-score
AGTGATCC | 0.184 ± 0.018 E-score
ACTCCCTC | 0.156 ± 0.0128 E-score
AAGAGGTG | 0.368 ± 0.00802 E-score
CTTTACCC | 0.171 ± 0.0198 E-score
CTCGTGTC | 0.409 ± 0.0114 E-score
CCCGCGTA | 0.154 ± 0.0151 E-score
ACATAGTG | 0.19 ± 0.00926 E-score
GGAGCACC | 0.268 ± 0.0396 E-score
AATAGGGG | 0.171 ± 0.0238 E-score
CACGAGAC | 0.154 ± 0.0312 E-score
ACCGTGTC | 0.428 ± 0.0209 E-score
CACCGGCC | 0.251 ± 0.0167 E-score
CCCCCCGA | 0.314 ± 0.0156 E-score
ACCTATAA | 0.177 ± 0.008 E-score
CAAAGGGG | 0.188 ± 0.0422 E-score

Sequence | binding signal
GGTATACC | 0.303 ± 0.0126 E-score
GCGCACCC | 0.236 ± 0.0394 E-score
GAACACCC | 0.4707 ± 0.00185 E-score
CCCCGCTA | 0.199 ± 0.0313 E-score
CCCCGAAC | 0.181 ± 0.00559 E-score
ACCCCCCC | 0.31 ± 0.0449 E-score
TCACACGA | 0.226 ± 0.00234 E-score
CACCATCA | 0.231 ± 0.0313 E-score
CATGTACA | 0.167 ± 0.0144 E-score
AGGCAGGA | 0.158 ± 0.0089 E-score
GGACACAC | 0.382 ± 0.0328 E-score
CCCGAAGG | 0.193 ± 0.0115 E-score
CGAACCCC | 0.238 ± 0.0417 E-score
CGCTTACA | 0.196 ± 0.0288 E-score
ACAACACT | 0.35 ± 0.00607 E-score
AGCACCCA | 0.159 ± 0.0296 E-score
AACGAACA | 0.208 ± 0.0231 E-score
AGAGTCAT | 0.1867 ± 0.000552 E-score
GCTATACC | 0.169 ± 0.0037 E-score
CCACACCG | 0.363 ± 0.0269 E-score
ACTCCGAT | 0.182 ± 0.0265 E-score
AAACTGGT | 0.203 ± 0.0496 E-score
GGGTGTCA | 0.4915 ± 0.00277 E-score
AGTGTAAT | 0.413 ± 0.0369 E-score
CCGCGAAA | 0.167 ± 0.0237 E-score
CGGATCCC | 0.235 ± 0.023 E-score

Sequence | binding signal
ACTATACA | 0.238 ± 0.0193 E-score
AACCCCGC | 0.194 ± 0.0341 E-score
AGGACACC | 0.4835 ± 0.000969 E-score
CCCCGCCG | 0.241 ± 0.0442 E-score
CGACACCA | 0.488 ± 0.00517 E-score
CACCCGCC | 0.339 ± 0.0104 E-score
ACACTCAG | 0.387 ± 0.00387 E-score
AGGACACA | 0.224 ± 0.0724 E-score
GTACGCTA | 0.153 ± 0.0129 E-score
GTGTAAAC | 0.445 ± 0.018 E-score
AGTATCAT | 0.259 ± 0.0404 E-score
AGTCGCGA | 0.189 ± 0.03 E-score
CATCTGAC | 0.236 ± 0.0527 E-score
GAAGTGTC | 0.387 ± 0.0118 E-score
GGTGCCAC | 0.195 ± 0.0196 E-score
GTAACATA | 0.196 ± 0.0373 E-score
AGGATACA | 0.159 ± 0.0108 E-score
ATACCACC | 0.25 ± 0.00441 E-score
ATGATACC | 0.335 ± 0.0146 E-score
ACGTAACA | 0.199 ± 0.0228 E-score
ACACTGGT | 0.4256 ± 0.00135 E-score
TACTGACA | 0.22 ± 0.0513 E-score
ATCTACAC | 0.404 ± 0.0153 E-score
CCGGATCA | 0.176 ± 0.0156 E-score
GAGGGGTA | 0.277 ± 0.00472 E-score
GGCGTACA | 0.283 ± 0.0225 E-score

Sequence | binding signal
GGATCACC | 0.203 ± 0.0315 E-score
CAGGATAC | 0.168 ± 0.0209 E-score
CCCTCGGA | 0.19 ± 0.012 E-score
AAGGTGTG | 0.369 ± 0.0137 E-score
ACCGTGTG | 0.259 ± 0.0453 E-score
AAAAGTGT | 0.274 ± 0.0858 E-score
TAGGTACA | 0.179 ± 0.00841 E-score
CACCTGCC | 0.225 ± 0.0171 E-score
CCAACAAC | 0.211 ± 0.0163 E-score
ACACCGGT | 0.481 ± 0.00684 E-score
GTATCCTA | 0.187 ± 0.00559 E-score
CAGGTACA | 0.187 ± 0.0255 E-score
CCGTGCGA | 0.155 ± 0.0514 E-score
AGGTGTCA | 0.4862 ± 0.000651 E-score
CCGGGATC | 0.164 ± 0.0362 E-score
CCGTGATC | 0.165 ± 0.0407 E-score
GCATACAC | 0.406 ± 0.00565 E-score
CACCCACG | 0.275 ± 0.0113 E-score
CAACACTG | 0.323 ± 0.00702 E-score
AACCCCCG | 0.244 ± 0.0392 E-score
